The subject of assay [1] is RAW-Dual. Kind of assay: NF-kB SEAP reporter activity, fold change vs agonist alone; cytotoxicity flag (confluency mask): not cytotoxic; higher = enhanced NF-kB activity. The method, boiled down: (§1)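 Cytotoxic wells were those whose IncuCyte confluency was below 70% of agonist controls in both mask sets. The cells were RAW-Dual macrophages at 50,000 cells/well in DMEM on 384-well plates, dosed with 50 nL of library stock by pin tool, stimulated with a PRR agonist 1 h later, and kept at 37 °C, 5% CO2 for 20 hours. IRF and NF-κB reporter activity, as fold change over agonist-alone wells, came from supernatant read by QuantiLuc luminescence and QuantiBlue absorbance, respectively.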

In assay [2] the test system is RAW-Dual. Description: NF-kB SEAP reporter activity, fold change vs agonist alone; higher = enhanced NF-kB activity. The method, boiled down:
as §1

Assay [3] concerns RAW-Dual. Kind of assay: NF-kB SEAP reporter activity, fold change vs agonist alone; cytotoxicity flag (confluency mask): cytotoxic (confluency <70% of control); higher = enhanced NF-kB activity. The method, boiled down: as §1
The mark [4] stands for this setting: agonist: ODN 1826 (TLR9) 0.5 ug/mL.
[5] abbreviates: agonist: Pam2CSK4 (TLR2/6) 0.1 ug/mL.
The mark [6] stands for this setting: agonist: Pam3CSK4 (TLR2/1) 0.1 ug/mL.
Setting [7] is: library stock concentration (final ~1000-fold dilution): 10 mM, cytotoxicity flag (confluency mask): not cytotoxic, agonist: MPLA (TLR4) […].
[8] abbreviates: library stock concentration (final ~1000-fold dilution): 10 mM, cytotoxicity flag (confluency mask): not cytotoxic, agonist: Imiquimod (TLR7) […].
Where [9] appears, read: library stock concentration (final ~1000-fold dilution): 10 mM, cytotoxicity flag (confluency mask): cytotoxic (confluency <70% of control), agonist: Imiquimod (TLR7) […].
Where [10] appears, read: library stock concentration (final ~1000-fold dilution): 10 mM, cytotoxicity flag (confluency mask): cytotoxic (confluency <70% of control), agonist: MPLA (TLR4) […].

In all, about 2,900 compounds were measured (“NF-kB SEAP reporter activity, fold change vs agonist alone”: median about 0.99, highest 2% from about 2.6 on). Many of the other results were omitted from the sample, so the highest values are more common in it than they were.

As for `CC1CNc2c(cccc2S(=O)(=O)NC(CCCNC(=N)N)C(=O)N2CCC(C)CC2C(=O)O)C1.O` (configuration not stated) (library stock concentration (final ~1000-fold dilution): 10 mM), the “NF-kB SEAP reporter activity” value in assay [1] (agonist: LPS (TLR4) 0.1 ug/mL) is 0.94; in assay [1] (setting [4]), 1.05; in assay [1] (setting [5]), 0.969; in assay [1] (setting [6]) it was 0.87.

On to `CC1CNc2c(cccc2S(=O)(=O)NC(CCCNC(=N)N)C(=O)N2CCC(C)CC2C(=O)O)C1.O` (configuration not stated), for which the “NF-kB SEAP reporter activity” value in assay [2] (setting [7]) is 0.981.

Regarding `O=C(OC1OC2COC(=O)c3cc(O)c(O)c(O)c3-c3c(cc(O)c(O)c3O)C(=O)OC(C2O)C1O)c1cc(O)c(O)c(O)c1` (configuration not stated), the entries for the “NF-kB SEAP reporter activity” value in assay [2] (setting [8]) and in assay [2] (setting [7]) were 0.783 and 1.08, respectively.

In the case of `O=C(OC1OC2COC(=O)c3cc(O)c(O)c(O)c3-c3c(cc(O)c(O)c3O)C(=O)OC(C2O)C1O)c1cc(O)c(O)c(O)c1` (configuration not stated) (library stock concentration (final ~1000-fold dilution): 10 mM), the “NF-kB SEAP reporter activity” value in assay [1] (agonist: LPS (TLR4) 0.1 ug/mL) is 1.34; in assay [1] (setting [4]) it was 0.874; in assay [1] (setting [5]), 0.809; in assay [1] (setting [6]) it was 0.393.

Regarding `C=C1c2cccc(O)c2C(=O)C2=C(O)C3(O)C(=O)C(C(N)=O)=C(O)C(N(C)C)C3C(O)C12.Cl` (configuration not stated), the “NF-kB SEAP reporter activity” value was 0.915 in assay [2] (library stock concentration (final ~1000-fold dilution): 10 mM water, cytotoxicity flag (confluency mask): not cytotoxic, agonist: Imiquimod (TLR7) […]) and 1.08 in assay [2] (library stock concentration (final ~1000-fold dilution): 10 mM water, cytotoxicity flag (confluency mask): not cytotoxic, agonist: MPLA (TLR4) […]).

As to `C=C1c2cccc(O)c2C(=O)C2=C(O)C3(O)C(=O)C(C(N)=O)=C(O)C(N(C)C)C3C(O)C12.Cl` (configuration not stated) (library stock concentration (final ~1000-fold dilution): 10 mM water), the “NF-kB SEAP reporter activity” value is 1.12 in assay [1] (agonist: LPS (TLR4) 0.1 ug/mL), 1.14 in assay [1] (setting [4]), 1.26 in assay [1] (setting [5]) and 1.05 in assay [1] (setting [6]).

Take `Fc1ccc2c(/C=C/c3nnn[nH]3)c[nH]c2c1`: the “NF-kB SEAP reporter activity” value in assay [2] (setting [8]) came to 0.885; in assay [2] (setting [7]), 1.05.

For the compound `Fc1ccc2c(/C=C/c3nnn[nH]3)c[nH]c2c1` (library stock concentration (final ~1000-fold dilution): 10 mM), the “NF-kB SEAP reporter activity” value in assay [1] (agonist: LPS (TLR4) 0.1 ug/mL) was found to be 1.11; in assay [1] (setting [4]), 0.894; in assay [1] (setting [5]), 0.966; in assay [1] (setting [6]), 1.14.

`C/C1=C/CC[C@@]2(C)O[C@@H]2[C@H]2OC(=O)[C@H](CN(C)C)[C@@H]2CC1`: the “NF-kB SEAP reporter activity” value amounted to 0.137 in assay [2] (setting [8]) and 0.246 in assay [2] (setting [7]).

In the case of `C/C1=C/CC[C@@]2(C)O[C@@H]2[C@H]2OC(=O)[C@H](CN(C)C)[C@@H]2CC1` (library stock concentration (final ~1000-fold dilution): 10 mM), the “NF-kB SEAP reporter activity” value in assay [1] (agonist: LPS (TLR4) 0.1 ug/mL) amounted to 0.302; in assay [1] (setting [4]), 0.185; in assay [1] (setting [5]) it was 0.197; in assay [1] (setting [6]), 0.151.

In the case of `O=C(CCCCCCNC(=O)c1cnc(N(c2ccccc2)c2ccccc2Cl)nc1)NO`, the “NF-kB SEAP reporter activity” value in assay [2] (setting [9]) came out at 1.51; in assay [2] (setting [10]), 2.19.

With `CCOC(=O)NCCCC(=O)NCCc1ccccc1`, the “NF-kB SEAP reporter activity” value in assay [2] (setting [8]) worked out at 0.961; in assay [2] (setting [7]), 0.985.

With `CCN(CC)CCNC(=O)c1ccc(N)cc1.Cl` (library stock concentration (final ~1000-fold dilution): 10 mM), the “NF-kB SEAP reporter activity” value in assay [1] (agonist: LPS (TLR4) 0.1 ug/mL) turned out to be 0.999; in assay [1] (setting [4]), 1.02; in assay [1] (setting [5]) it was 0.923; in assay [1] (setting [6]), 1.04.

Turning to `CCN(CC)CCNC(=O)c1ccc(N)cc1.Cl`, the “NF-kB SEAP reporter activity” value in assay [2] (setting [8]) was determined as 0.94; in assay [2] (setting [7]), 1.05.

For `O=C(NO)c1cccc(C(=O)NCCc2ccccc2)c1` (library stock concentration (final ~1000-fold dilution): 10 mM), the “NF-kB SEAP reporter activity” value in assay [1] (agonist: LPS (TLR4) 0.1 ug/mL) worked out at 0.989; in assay [1] (setting [4]), 1.12; in assay [1] (setting [5]) it was 0.864; in assay [1] (setting [6]) it was 0.709.

`O=C(N/N=C/c1ccc(O)c(O)c1)c1cc2ccccc2cc1O`: the “NF-kB SEAP reporter activity” value turned out to be 0.605 in assay [2] (setting [8]) and 0.843 in assay [2] (setting [7]).

For `O=C(CCCCCCNC(=O)c1cnc(N(c2ccccc2)c2ccccc2)nc1)NO`, the “NF-kB SEAP reporter activity” value is 1.12 in assay [2] (setting [9]) and 2.14 in assay [2] (setting [10]).

Regarding `CN(C)c1ccc(C(=O)NCCCCCCC(=O)NO)cc1` (library stock concentration (final ~1000-fold dilution): 10 mM), the “NF-kB SEAP reporter activity” value in assay [3] (agonist: LPS (TLR4) 0.1 ug/mL) stood at 4.72; in assay [3] (setting [4]) it was 2.78; in assay [3] (setting [5]), 1.17; in assay [3] (setting [6]) it was 2.01.

As to `CN(C)CCCNC(=O)c1ccc(-c2cc(O)c3ncccc3c2)cc1` (library stock concentration (final ~1000-fold dilution): 10 mM), the “NF-kB SEAP reporter activity” value in assay [1] (agonist: LPS (TLR4) 0.1 ug/mL) amounted to 0.881; in assay [1] (setting [4]), 1.38; in assay [1] (setting [5]) it was 1.13; in assay [1] (setting [6]), 1.34.

With `O=C(CCCCCCNC(=O)c1cnc(N(c2ccccc2)c2ccccc2)nc1)NO` (library stock concentration (final ~1000-fold dilution): 10 mM), the “NF-kB SEAP reporter activity” value in assay [3] (agonist: LPS (TLR4) 0.1 ug/mL) worked out at 4.12; in assay [3] (setting [4]) it was 1.3; in assay [3] (setting [5]), 0.825; in assay [3] (setting [6]), 1.08.

As to `CN(C)c1ccc(C(=O)NCCCCCCC(=O)NO)cc1`, the entries for the “NF-kB SEAP reporter activity” value in assay [2] (setting [9]) and in assay [2] (setting [10]) were 2.83 and 2.64, respectively.

Consider `O=C(N/N=C/c1ccc(O)c(O)c1)c1cc2ccccc2cc1O` (library stock concentration (final ~1000-fold dilution): 10 mM), for which the “NF-kB SEAP reporter activity” value is 0.616 in assay [1] (agonist: LPS (TLR4) 0.1 ug/mL), 0.257 in assay [1] (setting [4]), 0.16 in assay [1] (setting [5]) and 0.192 in assay [1] (setting [6]).

For `O=C(CCCCCCC(=O)N/N=C/c1ccc(N(c2ccccc2)c2ccccc2)cc1)NO`, the “NF-kB SEAP reporter activity” value in assay [2] (setting [9]) came out at 1.77; in assay [2] (setting [10]) it was 2.3.

In the case of `O=C(CCCCCCC(=O)N/N=C/c1ccc(N(c2ccccc2)c2ccccc2)cc1)NO` (library stock concentration (final ~1000-fold dilution): 10 mM), the “NF-kB SEAP reporter activity” value came out at 5.47 in assay [3] (agonist: LPS (TLR4) 0.1 ug/mL), 2.71 in assay [3] (setting [4]), 1.09 in assay [3] (setting [5]) and 1.61 in assay [3] (setting [6]).

With `O=C(NO)c1cccc(C(=O)NCCc2ccccc2)c1`, the “NF-kB SEAP reporter activity” value in assay [2] (setting [8]) and in assay [2] (setting [7]) was 1.05 each time.

In the case of `O=C(CCCCCCNC(=O)c1cnc(N(c2ccccc2)c2ccccc2Cl)nc1)NO` (library stock concentration (final ~1000-fold dilution): 10 mM), the “NF-kB SEAP reporter activity” value came out at 4.23 in assay [3] (agonist: LPS (TLR4) 0.1 ug/mL), 2.1 in assay [3] (setting [4]), 0.586 in assay [3] (setting [5]) and 1.47 in assay [3] (setting [6]).

For the origin of these results see the supplement of paper PMC10037445.
